Measured values: ChEMBL document CHEMBL3988442, “University of Dundee, Small-Polar-MMV Screening Library” (2021)

These compounds were tested against T1, Arginase-2, mitochondrial (Homo sapiens) (UniProt P78540) (assay: in vitro enzyme assay to detect the production of urea directly proportional to the activity of Arginase II). Details: 33.3 µM.
T1 sequence (whole entry): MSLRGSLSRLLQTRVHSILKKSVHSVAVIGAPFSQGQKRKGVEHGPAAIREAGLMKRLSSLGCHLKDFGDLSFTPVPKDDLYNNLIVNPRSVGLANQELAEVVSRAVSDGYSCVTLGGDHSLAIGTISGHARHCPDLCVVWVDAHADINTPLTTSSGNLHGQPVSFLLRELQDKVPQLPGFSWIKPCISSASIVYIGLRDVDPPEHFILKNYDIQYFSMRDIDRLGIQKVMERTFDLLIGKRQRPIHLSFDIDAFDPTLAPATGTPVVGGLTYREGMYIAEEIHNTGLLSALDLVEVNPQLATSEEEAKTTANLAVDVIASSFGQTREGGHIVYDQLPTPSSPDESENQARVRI
Assay type: functional
Parameters: scale not given: in the data most compounds retested in dose-response had high values
`Cc1cccc(N2CC[C@@H]3CN(C(=O)c4ccco4)CCO[C@@H]3C2)n1` was tested, and the Percent Effect was 4.89%. `CCC1=N[C@@]2(CC[C@@H]3CN(CC(=O)N(C)C)C[C@@H]32)C(=O)N1CC1CC1` was tested, and the Percent Effect was -12.2%. With `CCCC(NC(=O)c1ccc(OC)cc1F)c1nnn[nH]1` (stereo not given) the Percent Effect was 17.2%. `Cc1noc(C(C)N2CCN(CC(=O)N3CCOCC3)CC2)n1` (stereo not given) gave a Percent Effect of -4.73%. In the case of `c1ccc(CN2CCCC2Cn2cncn2)nc1` (stereo not given), the Percent Effect is reported as -0.76%. `O=C(c1ccno1)N1CC[C@@H]2O[C@@H](COCCN3CCCC3)CC[C@@H]21` was tested, and the Percent Effect was -1.59%. For `CCOc1ccnc(N2CCN(C(=O)c3cccnc3O)CC2)n1`, the Percent Effect was 4.56%. `CC(C)(C(=O)NCC(N)=O)c1ccccc1F` gave a Percent Effect of -17.7%. `CCOc1ncccc1C(=O)N(C)Cc1ncc(C)c(OC)c1C` showed a Percent Effect of 6.95%. In the case of `Cc1cccc(C(=O)N2C[C@@H]3CCN(c4cccnc4)C[C@@H]3C2)c1`, the Percent Effect is reported as 0.233%. `CC(OCC(F)(F)F)C(=O)Nc1ccc(-n2cncn2)nc1` (stereo not given) showed a Percent Effect of 1.05%. With `Cc1noc(C)c1-c1cncc(C2CCCN2Cc2ccncc2)n1` (stereo not given) the Percent Effect was 0.696%. `C=C(C)CN(Cc1cccc(O)c1)C1CCC(O)CC1` (stereo not given) was tested, and the Percent Effect was -0.248%. `COc1ccccc1CC(=O)N1CCC(NCc2c[nH]nc2C)CC1` showed a Percent Effect of 0.924%. Work on `CC(C)Cc1noc(CN2CCN(CCO)CC2)n1` yielded a Percent Effect of 0.766%. `COc1cccc(CN(C)C(=O)CN2CC(n3nc(C)cc3C)C2)c1` was tested, and the Percent Effect was 1.18%. `CCc1noc(C)c1C(=O)N1CCCC1Cn1nc(C)cc1C` (stereo not given) showed a Percent Effect of 1.8%. `COc1ccc(CN(C)C(=O)CCc2c(C)nc(C)[nH]c2=O)cc1OC` showed a Percent Effect of 0%. In the case of `Cc1cc(N2CCCN(C(=O)Cc3ccc(O)c(Cl)c3)CC2)ccn1`, the Percent Effect is reported as 0.399%. Compound `Cc1ccc2nc(C3CCN(CCO)CC3)nn2c1` has a Percent Effect of -59.7%. With `Cc1ccsc1C(=O)N1CC(C(=O)N2CCOCC2)C2(CCOCC2)C1` (stereo not given) the Percent Effect was 0.645%. Compound `Cc1ccccc1C(=O)NCc1ccc(N2CCNC(=O)C2)cc1` has a Percent Effect of -14.8%. With `CC1CCN(S(=O)(=O)NCCCn2cncn2)CC1` the Percent Effect was 5.38%. With `CCN(Cc1ccc2c(c1)OCO2)C(=O)NC(C)Cn1cccn1` (stereo not given) the Percent Effect was 1.42%. Compound `CCN(CC)C(=O)CCc1c(C)nc2cc(O)nn2c1C` has a Percent Effect of -1.18%. `CC(C)NC(=O)[C@@H]1C[C@H](N)CN1C(=O)c1cc2ccccc2[nH]c1=O` was tested, and the Percent Effect was 4.86%. `CCc1ccc(NC(=O)N2C[C@H]3C[C@H](C(=O)NC)[C@@H](C2)O3)cc1` was tested, and the Percent Effect was 0.645%. For `CCN1CC2(CCNCC2)COc2ccccc2S1(=O)=O`, the Percent Effect was -18.1%. `CN1CCc2cc(C(CNS(=O)(=O)c3cccs3)N3CCCC3)ccc21` (stereo not given) gave a Percent Effect of -9.68%. For `CC(NC(=O)N(C)Cc1ccc(Cl)s1)c1ccccn1` (stereo not given), the Percent Effect was 1.07%. For `O=c1oc(-c2cccs2)nn1CC(O)c1ccccc1` (stereo not given), the Percent Effect was -27.6%. `Cc1cc(NC(=O)NCc2ccccc2OC(F)F)n(C)n1` was tested, and the Percent Effect was 4.09%. With `O=C(Cn1ccc2ccccc21)NCc1ccc(C(=O)O)cc1` the Percent Effect was 0%. Work on `CCCNC(=O)Cn1nc(C(C)C)c2cnn(C(C)(C)C)c2c1=O` yielded a Percent Effect of 2.27%. In the case of `Cc1ccc(CNCc2nnc3n2CCCC3C(F)(F)F)s1` (stereo not given), the Percent Effect is reported as 4.69%. `CCn1c(Cn2cncn2)nnc1C1CCN(Cc2ccncc2)CC1` showed a Percent Effect of 2.73%. In the case of `CC(=O)c1cc(CC(=O)NCc2ccc(CN(C)C)cc2)cs1`, the Percent Effect is reported as 0.476%. Work on `CN(Cc1ccsc1)C(=O)CN1CCCC1Cn1cccn1` (stereo not given) yielded a Percent Effect of -1.05%. For `c1cnnc(N2CCCC2CNCc2nc3ccccc3o2)c1` (stereo not given), the Percent Effect was -3.19%. `CCN1C[C@@H]2[C@@H](OC)CCN(S(=O)(=O)c3ccccc3)[C@@H]2C1` gave a Percent Effect of 0.233%.
